Here are results for eight compounds from PubChem BioAssay (NCI).

Among the test systems are NCI-H23 lung; NCI-H226 lung; NCI-H322M lung; HOP-62 NSCLC; NCI-H460 lung; 786-0 renal; DU-145 prostate; MDA-MB-231 breast; SF-268 CNS; SF-539 CNS; M14 melanoma; SNB-19 CNS; U251 CNS; SN12C renal; UO-31 renal; SK-OV-3 ovarian; MDA-MB-435 melanoma; SW-620 colon; HCT-116 colon; KM12 colon.
Experiment in all cases: NCI-60 one-dose screen, 48 h (100 = growth as untreated, 0 = no growth, -100 = all killed)
Holding throughout (conditions): 10 µM unless noted

About 83,000 compounds went through this panel and 20% of them were active in at least one assay; those are over-represented in the sample as a whole.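 Results are percent growth after 48 hours of single-concentration exposure. 100 means growth as in untreated cells, lower positive values show inhibition; negative values down to -100 show cell death.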 Values without a mark were called inactive. Calls of active or inactive are those of the source. The calls were made as follows: active = growth percent below 10; inactive = the rest.

In the case of `O=[N+]([O-])c1ccc(/C=C/C=C/c2ccc(S(=O)(=O)F)cc2)c(Cl)c1`, the growth in the assay on NCI-H23 lung is 96.4%; in the assay on NCI-H226 lung, 99.8%; with NCI-H322M lung, 94.7%; in the assay with HOP-62 NSCLC, 99.9%; in the assay with NCI-H460 lung, 107%; with 786-0 renal, 97.5%. Besides, the growth was 107% in the assay with DU-145 prostate; 99.3% with MDA-MB-231 breast; 96.1% with SF-268 CNS; 104% with SF-539 CNS; 100% in the assay on M14 melanoma; 94.3% with SNB-19 CNS. Besides, the growth in the assay with U251 CNS was 96.2%; in the assay on SN12C renal it was 96.7%; with UO-31 renal, 79.2%; in the assay with SK-OV-3 ovarian it was 98%; in the assay on MDA-MB-435 melanoma, 92.9%; in the assay with SW-620 colon, 104%. The growth was 106% in the assay with HCT-116 colon and 97.1% in the assay on KM12 colon.

For the compound `O=C1NC2(CCNCC2)Nc2ccccc21`, the growth with NCI-H23 lung was 100%; in the assay with NCI-H226 lung, 97.7%; in the assay with NCI-H322M lung, 109%; in the assay on HOP-62 NSCLC, 96.6%; in the assay with NCI-H460 lung, 110%; in the assay with 786-0 renal, 107%. The growth is 108% with DU-145 prostate; 120% in the assay on MDA-MB-231 breast; 106% in the assay with SF-268 CNS; 114% with SF-539 CNS; 100% in the assay with M14 melanoma; 96.2% in the assay with SNB-19 CNS. Besides, the growth with U251 CNS was 91.2%; in the assay with SN12C renal, 99.1%; with UO-31 renal it was 89.4%; with SK-OV-3 ovarian, 103%; in the assay on MDA-MB-435 melanoma, 104%; with SW-620 colon, 102%. Moreover, the growth is 100% in the assay on HCT-116 colon and 105% with KM12 colon.

For the compound `Nc1c(Br)cc2c3c(cccc13)-c1ccccc1-2`, the growth was 61.7% with NCI-H23 lung; 89.3% in the assay with NCI-H226 lung; 91.2% in the assay on NCI-H322M lung; 82.9% in the assay with HOP-62 NSCLC; 88.4% with NCI-H460 lung; 94.9% with 786-0 renal. Moreover, the growth in the assay with DU-145 prostate is 70%; in the assay with MDA-MB-231 breast it was 48.7%; with SF-268 CNS, 87.7%; with SF-539 CNS, 77.7%; in the assay on M14 melanoma, 58.5%; in the assay with SNB-19 CNS, 92.9%. The growth was 60.1% with U251 CNS; 90.4% in the assay with SN12C renal; 42.4% in the assay with UO-31 renal; 87.7% in the assay with SK-OV-3 ovarian; 78.8% in the assay on MDA-MB-435 melanoma; 90.4% in the assay with SW-620 colon. In addition, the growth with HCT-116 colon was 81.4%; in the assay on KM12 colon, 57.4%.

Regarding `NC(Cc1ccc(O)cc1)C(=O)N/N=C/c1ccc(N(CCCl)CCCl)cc1` (centres undefined), the growth in the assay on NCI-H23 lung is 69.6%; in the assay on NCI-H226 lung, 46.8%; in the assay with NCI-H322M lung, 102%; in the assay on HOP-62 NSCLC, 95.4%; in the assay with NCI-H460 lung, 27.1%; with 786-0 renal it was 43%. Besides, the growth with DU-145 prostate was 69.2%; with MDA-MB-231 breast it was 73.7%; in the assay with SF-268 CNS, 55.9%; in the assay with SF-539 CNS it was 33.3%; with M14 melanoma, 93.6%; in the assay on SNB-19 CNS it was 92.5%. Also, the growth is 76.7% in the assay with U251 CNS; 46.4% in the assay on SN12C renal; 52.2% in the assay on UO-31 renal; 90% with SK-OV-3 ovarian; 84.7% in the assay on MDA-MB-435 melanoma; 86.9% in the assay on SW-620 colon. Further, the values for the growth in the assay on HCT-116 colon and in the assay on KM12 colon were 84% and 75%, respectively.

On to `O=C(CC1(O)C(=O)Nc2ccc(F)cc21)c1ccc(C(=O)NCC2CCC3(CC2)OOC2(CCCCC2)OO3)cc1` (centres undefined), for which the growth in the assay with NCI-H23 lung is 34.9%; with NCI-H226 lung, 69.3%; in the assay on NCI-H322M lung, 94.6%; in the assay with HOP-62 NSCLC, -14.4% (active); in the assay with NCI-H460 lung it was 21.7%; with 786-0 renal, -78.5% (active). The growth in the assay on DU-145 prostate was 3.83% (active); in the assay on MDA-MB-231 breast, 41.5%; in the assay on SF-268 CNS, 63.4%; in the assay with SF-539 CNS, 7.74% (active); with M14 melanoma it was 83.9%; in the assay on SNB-19 CNS it was 80.2%. For the same compound, the growth in the assay on U251 CNS is 15.3%; in the assay with SN12C renal, 51.4%; in the assay with UO-31 renal it was -81.7% (active); in the assay on SK-OV-3 ovarian it was 91.1%; with MDA-MB-435 melanoma it was 63.8%; with SW-620 colon it was 61.1%. Further, the figures for the growth in the assay on HCT-116 colon and with KM12 colon were 69.7% and 32.5%, respectively.

On to `Nc1cccc2c1Oc1ccccc1O2`, for which the growth is 105% with NCI-H23 lung; 86.2% in the assay with NCI-H226 lung; 102% with NCI-H322M lung; 102% with HOP-62 NSCLC; 190% in the assay with NCI-H460 lung; 99.2% in the assay with 786-0 renal. In addition, the growth is 120% with DU-145 prostate; 93.1% in the assay with MDA-MB-231 breast; 176% in the assay on SF-268 CNS; 112% in the assay with SF-539 CNS; 108% in the assay with M14 melanoma; 114% in the assay on SNB-19 CNS. Besides, the growth is 99.6% in the assay with U251 CNS; 106% in the assay on SN12C renal; 201% in the assay with UO-31 renal; 184% in the assay on SK-OV-3 ovarian; 105% in the assay on MDA-MB-435 melanoma; 107% in the assay with SW-620 colon. In addition, the growth in the assay with HCT-116 colon is 93.3%; in the assay with KM12 colon it was 114%.

Regarding `O=C1NC(=O)C(=Cc2cn(Cc3ccccc3)c3ccccc23)C(=O)N1`, the growth in the assay with NCI-H23 lung was 93.2%; with NCI-H226 lung, -68.9% (active); in the assay on NCI-H322M lung, 81.7%; in the assay with HOP-62 NSCLC it was 73.9%; with NCI-H460 lung it was 29.9%; in the assay with 786-0 renal, 104%. For the same compound, the growth was 100% in the assay on DU-145 prostate; 84.9% in the assay with MDA-MB-231 breast; 90.8% in the assay on SF-268 CNS; 89.1% in the assay with SF-539 CNS; 99.5% in the assay on M14 melanoma; 84.1% in the assay on U251 CNS. Also, the growth was 88.8% in the assay on SN12C renal; 71.7% in the assay on UO-31 renal; 53.2% with SK-OV-3 ovarian; 91.4% in the assay with MDA-MB-435 melanoma; 83.6% in the assay on SW-620 colon; 86.1% in the assay on HCT-116 colon. Besides, the growth in the assay on KM12 colon was 99.5%.

As for `CCCCCCCCCCOc1ccc(C(=O)Oc2ccc(CSP3(=O)OCC4OC(n5ccc(=O)[nH]c5=O)C(F)C4OP(=O)(O)OCC4OC(n5cnc6c(N)ncnc65)C(F)C4O3)cc2)cc1` (centres undefined), the growth was 103% in the assay with NCI-H23 lung; 75.5% in the assay on NCI-H226 lung; 84.8% in the assay with NCI-H322M lung; 111% with HOP-62 NSCLC; 108% with NCI-H460 lung; 98.6% in the assay with 786-0 renal. Further, the growth in the assay on DU-145 prostate is 106%; in the assay on MDA-MB-231 breast it was 111%; with SF-268 CNS, 104%; in the assay with SF-539 CNS it was 23.1%; in the assay with M14 melanoma it was 90.7%; in the assay on SNB-19 CNS, 103%. The growth in the assay with U251 CNS was 104%; with SN12C renal, 101%; in the assay with UO-31 renal, 98.5%; in the assay on SK-OV-3 ovarian, 97.8%; with MDA-MB-435 melanoma it was 105%; with SW-620 colon, 115%. Moreover, the figures for the growth in the assay on HCT-116 colon and in the assay with KM12 colon were 79.9% and 103%, respectively.
